# Reference: the supplement of paper PMC4466140
# B1: unnamed (peptide)
# chain: QPWTDQFEKLEKEVS
# Biological target: AgAbp1
# Experiment: SPOT peptide array binding signal intensity (averaged, normalized) (arbitrary units (background-subtracted, floor 0; scale differs between SH3 domains)); higher = stronger binding of the SH3 domain to the peptide
# In short: (§1)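 GST-fused SH3 domains, from four yeast species, were produced in E. coli BL21(DE3) and captured on glutathione Sepharose. Membranes of cellulose carrying synthetic 15-mer peptides, in which cysteines had been replaced by serines, were exposed to each domain at 10 μg/ml overnight at 4°C in TBS-based blocking buffer. After anti-GST antibody, an HRP anti-mouse secondary and luminol, spots were imaged and quantified using Genespotter. Binding signal is normalized and background-subtracted spot intensity, averaged over replicates, in arbitrary units that differ between domains.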
row,Binder,SPOT peptide array binding signal intensity
1,B1,≤ 0

# Biological target: AgBbc1
# Experiment: as above
# In short: as §1
row,Binder,SPOT peptide array binding signal intensity
1,B1,≤ 0

# Biological target: AgBem1-D1
# Experiment: as above
# In short: as §1
row,Binder,SPOT peptide array binding signal intensity
1,B1,15

# Biological target: AgBzz1-D1
# Experiment: as above
# In short: as §1
row,Binder,SPOT peptide array binding signal intensity
1,B1,≤ 0

# Biological target: AgBzz1-D2
# Experiment: as above
# In short: as §1
row,Binder,SPOT peptide array binding signal intensity
1,B1,22

# Biological target: AgCyk3
# Experiment: as above
# In short: as §1
row,Binder,SPOT peptide array binding signal intensity
1,B1,1.5

# Biological target: AgFus1
# Experiment: as above
# In short: as §1
row,Binder,SPOT peptide array binding signal intensity
1,B1,≤ 0

# Biological target: AgHof1
# Experiment: as above
# In short: as §1
row,Binder,SPOT peptide array binding signal intensity
1,B1,≤ 0

# Biological target: AgHse1
# Experiment: as above
# In short: as §1
row,Binder,SPOT peptide array binding signal intensity
1,B1,26

# Biological target: AgLsb1
# Experiment: as above
# In short: as §1
row,Binder,SPOT peptide array binding signal intensity
1,B1,≤ 0

# Biological target: AgLsb4
# Experiment: as above
# In short: as §1
row,Binder,SPOT peptide array binding signal intensity
1,B1,≤ 0

# Biological target: AgMyo5
# Experiment: as above
# In short: as §1
row,Binder,SPOT peptide array binding signal intensity
1,B1,1.5

# Biological target: AgNbp2
# Experiment: as above
# In short: as §1
row,Binder,SPOT peptide array binding signal intensity
1,B1,≤ 0

# Biological target: AgRvs167
# Experiment: as above
# In short: as §1
row,Binder,SPOT peptide array binding signal intensity
1,B1,0.167

# Biological target: AgSho1
# Experiment: as above
# In short: as §1
row,Binder,SPOT peptide array binding signal intensity
1,B1,≤ 0

# Biological target: AgSla1-D1-D2
# Experiment: as above
# In short: as §1
row,Binder,SPOT peptide array binding signal intensity
1,B1,≤ 0

# Biological target: AgSla1-D3
# Experiment: as above
# In short: as §1
row,Binder,SPOT peptide array binding signal intensity
1,B1,≤ 0

# Biological target: CaAbp1-D1
# Experiment: as above
# In short: as §1
row,Binder,SPOT peptide array binding signal intensity
1,B1,≤ 0

# Biological target: CaAbp1-D2
# Experiment: as above
# In short: as §1
row,Binder,SPOT peptide array binding signal intensity
1,B1,≤ 0

# Biological target: CaBbc1
# Experiment: as above
# In short: as §1
row,Binder,SPOT peptide array binding signal intensity
1,B1,3.5

# Biological target: CaBem1-D1
# Experiment: as above
# In short: as §1
row,Binder,SPOT peptide array binding signal intensity
1,B1,≤ 0

# Biological target: CaBzz1-D1
# Experiment: as above
# In short: as §1
row,Binder,SPOT peptide array binding signal intensity
1,B1,≤ 0

# Biological target: CaBzz1-D2
# Experiment: as above
# In short: as §1
row,Binder,SPOT peptide array binding signal intensity
1,B1,≤ 0

# Biological target: CaCyk3
# Experiment: as above
# In short: as §1
row,Binder,SPOT peptide array binding signal intensity
1,B1,≤ 0

# Biological target: CaFus1
# Experiment: as above
# In short: as §1
row,Binder,SPOT peptide array binding signal intensity
1,B1,≤ 0

# Biological target: CaHof1
# Experiment: as above
# In short: as §1
row,Binder,SPOT peptide array binding signal intensity
1,B1,0.5

# Biological target: CaHse1
# Experiment: as above
# In short: as §1
row,Binder,SPOT peptide array binding signal intensity
1,B1,≤ 0

# Biological target: CaLsb1
# Experiment: as above
# In short: as §1
row,Binder,SPOT peptide array binding signal intensity
1,B1,0.5

# Biological target: CaLsb4
# Experiment: as above
# In short: as §1
row,Binder,SPOT peptide array binding signal intensity
1,B1,≤ 0

# Biological target: CaMyo5
# Experiment: as above
# In short: as §1
row,Binder,SPOT peptide array binding signal intensity
1,B1,≤ 0

# Biological target: CaNbp2
# Experiment: as above
# In short: as §1
row,Binder,SPOT peptide array binding signal intensity
1,B1,23

# Biological target: CaRvs167
# Experiment: as above
# In short: as §1
row,Binder,SPOT peptide array binding signal intensity
1,B1,1.33

# Biological target: CaRvs167-3
# Experiment: as above
# In short: as §1
row,Binder,SPOT peptide array binding signal intensity
1,B1,0.5

# Biological target: CaSho1
# Experiment: as above
# In short: as §1
row,Binder,SPOT peptide array binding signal intensity
1,B1,≤ 0

# Biological target: CaSla1-D1-D2
# Experiment: as above
# In short: as §1
row,Binder,SPOT peptide array binding signal intensity
1,B1,≤ 0

# Biological target: CaSla1-D3
# Experiment: as above
# In short: as §1
row,Binder,SPOT peptide array binding signal intensity
1,B1,≤ 0

# Biological target: ScAbp1
# Experiment: as above
# In short: as §1
row,Binder,SPOT peptide array binding signal intensity
1,B1,1

# Biological target: ScBbc1
# Experiment: as above
# In short: as §1
row,Binder,SPOT peptide array binding signal intensity
1,B1,4.75

# Biological target: ScBem1-D1
# Experiment: as above
# In short: as §1
row,Binder,SPOT peptide array binding signal intensity
1,B1,≤ 0

# Biological target: ScBzz1-D1
# Experiment: as above
# In short: as §1
row,Binder,SPOT peptide array binding signal intensity
1,B1,21

# Biological target: ScBzz1-D2
# Experiment: as above
# In short: as §1
row,Binder,SPOT peptide array binding signal intensity
1,B1,11

# Biological target: ScCyk3
# Experiment: as above
# In short: as §1
row,Binder,SPOT peptide array binding signal intensity
1,B1,≤ 0

# Biological target: ScFus1
# Experiment: as above
# In short: as §1
row,Binder,SPOT peptide array binding signal intensity
1,B1,≤ 0

# Biological target: ScHof1
# Experiment: as above
# In short: as §1
row,Binder,SPOT peptide array binding signal intensity
1,B1,≤ 0

# Biological target: ScHse1
# Experiment: as above
# In short: as §1
row,Binder,SPOT peptide array binding signal intensity
1,B1,67

# Biological target: ScLsb1
# Experiment: as above
# In short: as §1
row,Binder,SPOT peptide array binding signal intensity
1,B1,≤ 0

# Biological target: ScLsb2
# Experiment: as above
# In short: as §1
row,Binder,SPOT peptide array binding signal intensity
1,B1,≤ 0

# Biological target: ScLsb3
# Experiment: as above
# In short: as §1
row,Binder,SPOT peptide array binding signal intensity
1,B1,≤ 0

# Biological target: ScLsb4
# Experiment: as above
# In short: as §1
row,Binder,SPOT peptide array binding signal intensity
1,B1,3

# Biological target: ScMyo3
# Experiment: as above
# In short: as §1
row,Binder,SPOT peptide array binding signal intensity
1,B1,0.5

# Biological target: ScMyo5
# Experiment: as above
# In short: as §1
row,Binder,SPOT peptide array binding signal intensity
1,B1,0.75

# Biological target: ScNbp2
# Experiment: as above
# In short: as §1
row,Binder,SPOT peptide array binding signal intensity
1,B1,≤ 0

# Biological target: ScPex13
# Experiment: as above
# In short: as §1
row,Binder,SPOT peptide array binding signal intensity
1,B1,181

# Biological target: ScRvs167
# Experiment: as above
# In short: as §1
row,Binder,SPOT peptide array binding signal intensity
1,B1,1

# Biological target: ScSho1
# Experiment: as above
# In short: as §1
row,Binder,SPOT peptide array binding signal intensity
1,B1,≤ 0

# Biological target: ScSla1-D1-D2
# Experiment: as above
# In short: as §1
row,Binder,SPOT peptide array binding signal intensity
1,B1,≤ 0

# Biological target: ScSla1-D3
# Experiment: as above
# In short: as §1
row,Binder,SPOT peptide array binding signal intensity
1,B1,16.2

# Biological target: SpAbp1-D1
# Experiment: as above
# In short: as §1
row,Binder,SPOT peptide array binding signal intensity
1,B1,≤ 0

# Biological target: SpBbc1
# Experiment: as above
# In short: as §1
row,Binder,SPOT peptide array binding signal intensity
1,B1,1.5

# Biological target: SpBzz1-D1
# Experiment: as above
# In short: as §1
row,Binder,SPOT peptide array binding signal intensity
1,B1,≤ 0

# Biological target: SpBzz1-D2
# Experiment: as above
# In short: as §1
row,Binder,SPOT peptide array binding signal intensity
1,B1,≤ 0

# Biological target: SpCyk3
# Experiment: as above
# In short: as §1
row,Binder,SPOT peptide array binding signal intensity
1,B1,≤ 0

# Biological target: SpHof1
# Experiment: as above
# In short: as §1
row,Binder,SPOT peptide array binding signal intensity
1,B1,≤ 0

# Biological target: SpHof1-2
# Experiment: as above
# In short: as §1
row,Binder,SPOT peptide array binding signal intensity
1,B1,≤ 0

# Biological target: SpHof1-3
# Experiment: as above
# In short: as §1
row,Binder,SPOT peptide array binding signal intensity
1,B1,≤ 0

# Biological target: SpHse1
# Experiment: as above
# In short: as §1
row,Binder,SPOT peptide array binding signal intensity
1,B1,15.5

# Biological target: SpLsb1
# Experiment: as above
# In short: as §1
row,Binder,SPOT peptide array binding signal intensity
1,B1,≤ 0

# Biological target: SpLsb4
# Experiment: as above
# In short: as §1
row,Binder,SPOT peptide array binding signal intensity
1,B1,≤ 0

# Biological target: SpMyo1
# Experiment: as above
# In short: as §1
row,Binder,SPOT peptide array binding signal intensity
1,B1,≤ 0

# Biological target: SpNbp2
# Experiment: as above
# In short: as §1
row,Binder,SPOT peptide array binding signal intensity
1,B1,≤ 0

# Biological target: SpPex13
# Experiment: as above
# In short: as §1
row,Binder,SPOT peptide array binding signal intensity
1,B1,≤ 0

# Biological target: SpRvs167
# Experiment: as above
# In short: as §1
row,Binder,SPOT peptide array binding signal intensity
1,B1,≤ 0

# Biological target: SpSla1-D1-D2
# Experiment: as above
# In short: as §1
row,Binder,SPOT peptide array binding signal intensity
1,B1,3

# Biological target: SpSla1-D3
# Experiment: as above
# In short: as §1
row,Binder,SPOT peptide array binding signal intensity
1,B1,≤ 0
